# In the library only some 11% were active in any assay of this set; here they are far more common.
# USP17 block – human USP17-like deubiquitinase inhibition. inhibition, % at 50 µM. 47,000 compounds, 6.5% hits. A8MUK1. purified USP17, Ub-rhodamine cleavage fluorescence, 3 h
# Target sequence (A8MUK1 whole entry, looked up): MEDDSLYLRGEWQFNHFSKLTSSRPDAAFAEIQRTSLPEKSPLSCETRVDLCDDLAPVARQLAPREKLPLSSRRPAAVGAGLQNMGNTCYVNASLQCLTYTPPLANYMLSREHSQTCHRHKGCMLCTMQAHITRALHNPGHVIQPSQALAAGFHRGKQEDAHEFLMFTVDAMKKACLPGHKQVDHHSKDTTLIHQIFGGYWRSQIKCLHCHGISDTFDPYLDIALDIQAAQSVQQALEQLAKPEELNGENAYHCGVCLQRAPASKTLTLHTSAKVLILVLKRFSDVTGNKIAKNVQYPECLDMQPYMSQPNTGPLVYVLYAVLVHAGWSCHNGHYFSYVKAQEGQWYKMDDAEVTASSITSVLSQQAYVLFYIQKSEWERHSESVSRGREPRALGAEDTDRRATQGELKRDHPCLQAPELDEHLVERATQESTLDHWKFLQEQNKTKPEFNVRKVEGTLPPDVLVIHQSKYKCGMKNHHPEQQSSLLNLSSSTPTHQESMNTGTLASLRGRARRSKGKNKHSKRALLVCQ
# USP30 block – blocks human USP30 ubiquitin-rhodamine cleavage | purified USP30, Ub-rhodamine cleavage fluorescence | inhibition, % at 25 µM | 47,000 compounds, 5.3% hits
# USP28 inh – inhibitors of human USP28 deubiquitinase; AID 1645857; purified USP28, Ub-rhodamine cleavage fluorescence, 30 min; inhibition, % at 25 µM; Q96RU2; 47,000 compounds, 3% hits
# * marks the source's active call; other numbers are inactive results; . = no result shown. Rule as the data show it: active = inhibition above about 30%; inactive = the rest.
SMILES,USP17 block,USP30 block,USP28 inh
O=C(COc1ccc(Cl)cc1)NCc1nnc(SCC(=O)N2CCN(c3ccccc3)CC2)o1,40.6*,38.5*,5.3
Cc1cc(C)cc(NC(=O)NCC(O)COc2ccc([N+](=O)[O-])cc2)c1 (stereo unspecified),31.6*,16.7,27.0
O=C(NC1CCCC1)C1c2cc(Br)ccc2OCC(=O)N1C1CCCCC1 (stereo unspecified),2.0,13.9,0.1
COc1ccc(NS(=O)(=O)c2ccc(C)c(NC(=O)COc3ccccc3F)c2)cc1,-0.4,0.1,-0.2
O=C(CSc1ncnc2ccccc12)N1CCN(c2ccccc2)CC1,-17.6,0.0,-8.9
CCC(=O)Nc1ccc2c(c1)nc(CSc1nccc(C)n1)n2CC,-5.1,5.9,91.9*
COc1cc(C(C)=O)cc(OC)c1OC,-17.0,-17.9,-1.4
COCCn1c(SCC(=O)c2ccc(F)cc2)nc2ccccc21,36.0*,10.4,1.4
Cc1ccc(S(=O)(=O)c2nnn3c2nc(NCc2ccco2)c2sccc23)cc1,-24.6,-72.0,-7.3
COc1cc2cc(Oc3ccc4ccc(=O)oc4c3)c(=O)oc2cc1O,-4.3,34.2*,7.3
O=C(c1nc2c(s1)CCN(c1ncccn1)CC2)N1CCCCC1,-20.4,-28.2,1.2
CC(C)Cn1c(=O)c2cc(C(=O)NCc3ccncc3)nn2c2ccccc21,4.3,-0.9,-0.4
Cc1ccc2[nH]c3c(=O)n(CCc4ccc(O)cc4)cnc3c2c1,56.8*,93.4*,42.8*
O=C(Cn1cncn1)NCc1cccc(C(F)(F)F)c1,-8.3,-11.0,-11.7
O=C(COC(=O)c1cc2ccccc2oc1=O)Nc1ncccn1,-68.3,-237.1,-68.1
Cn1c(CCN2CCCC2)nc2cc(NC(=O)c3ccccc3)ccc21,59.2*,-23.5,2.6
C[C@]12C(=O)N(Cc3ccc4c(c3)OCO4)CC(=O)N1CCc1c2[nH]c2ccccc12,-0.1,22.8,0.0
O=C(/C=C/c1cccc([N+](=O)[O-])c1)N1CCc2ccccc21,0.2,-7.6,8.3
O=C(Cn1cc(C(=O)C(F)(F)F)c2ccccc21)N1CCc2ccccc21,52.3*,36.8*,27.8
COc1ccc(CNC(=O)C2CCCN(S(=O)(=O)Cc3ccccc3Cl)C2)cc1 (stereo unspecified),2.4,14.0,-12.8
CCCC(C)NC(=O)COC(=O)c1cc(-c2ccc(Cl)cc2)nc2ccccc12 (stereo unspecified),10.6,-15.1,7.9
CC(C)Oc1ccc(S(=O)(=O)N2CCOCC2)cc1NCC(=O)Nc1ccc(C(C)(C)C)cc1,14.3,33.2*,10.8
O=C(Nc1cccc(S(=O)(=O)N2CCCCC2)c1)c1cc2sc3ccccc3c2s1,10.0,24.3,1.0
COc1cc(CNC(=O)c2nc3n(n2)-c2ccccc2S(=O)(=O)N3)cc(OC)c1OC,-0.9,2.0,0.8
O=C(CCCn1c(=O)c2ccccc2n(CC(=O)N2CCN(c3ccccc3)CC2)c1=O)NCc1ccco1,.,-18.4,-4.4
SMILES,USP17 block,USP30 block,USP28 inh
Cc1ccc(C(C)C)c(OCC(=O)Nc2nonc2-c2ccc(F)cc2)c1,19.8,18.7,19.0
Cc1cccc(NC(=O)c2ccc3c(c2)N(S(C)(=O)=O)CC3)c1C,29.6,-12.5,11.1
Cc1cc(C(=O)COC(=O)C2CCN(C(=O)c3ccc(Cl)cc3)CC2)c(C)n1CC1COc2ccccc2O1 (stereo unspecified),-18.2,-103.2,-37.4
O=c1ncn(Cc2ccc3c(c2)OCO3)cc1-c1ncc(C(F)(F)F)cc1Cl,50.7*,45.9*,2.8
C/C=C/C(=O)OCC1=C[C@H](O)[C@H](O)[C@H](O)C1=O,-0.5,-68.3,-0.9
Cc1cccc(-n2cnc(C(=O)NCc3ccc(F)cc3)c2)n1,83.3*,35.5*,29.0
CC1=C(c2ccc(F)cc2)S(=O)(=O)NC1=NCC(=O)Nc1ccc(F)cc1F,35.7*,54.2*,2.0
CC(=O)c1cccc(NC(=O)Nc2ccc(CCc3nc4ccccc4n3C)cc2)c1,32.7*,19.3,20.5
O=C(CCSc1ccc(Cl)cc1)c1cccs1,84.5*,8.9,24.4
CCn1cc2c(n1)c(=O)n(Cc1ccccc1)c(=O)n2CC(=O)NCc1ccc(C)cc1,55.9*,90.4*,26.7
Cc1cc(-c2cnc(NCc3ccc(F)cc3)nc2-c2ccco2)on1,32.7*,-10.8,17.9
CCOC(=O)N1CCC(NC(=O)c2cn(-c3ccccc3Cl)nn2)CC1,-6.6,-4.7,0.0
Cc1ccc(CNC(=O)c2ccc(-c3ccc(N4CCOCC4)nn3)cc2)o1,1.8,.,.
O=C(Nc1cc(S(=O)(=O)N2CCOCC2)ccc1N1CCOCC1)c1cc2c(s1)CCCC2,16.4,30.3*,8.1
Cc1cc(C(=O)N2C[C@@H]3[C@@H](C2)OCC(=O)N3Cc2ccccc2)no1,-1.5,10.5,-2.8
CC1(c2ncc(C(N)=O)s2)CCN(C(=O)c2ccccc2)CC1,-14.8,-6.2,-12.2
Cc1cc(-n2c(C)cc(C(=O)CN3C(=O)NC4(CCCc5ccccc54)C3=O)c2C)no1 (stereo unspecified),-37.2,-40.4,-9.5
O=c1c2[nH]c3ccc(F)cc3c2ncn1Cc1ccc2c(c1)OCO2,17.3,23.6,11.6
Cc1nonc1COc1ccccc1C(=O)N1CCC[C@H]2NCCC[C@@]21C,3.2,7.6,7.1
Cc1cccc(C)c1NC(=O)c1cccc(COc2ccc3c(c2)CCC3)c1,-2.4,5.6,31.4*
O=C1CCSc2ccc(S(=O)(=O)CCC(=O)N3CCc4ccccc4C3)cc2N1,38.9*,13.4,17.3
CC1CN(S(=O)(=O)c2ccc(Cl)cc2)Cc2ccccc2N1C (stereo unspecified),8.2,14.4,8.3
Cc1cccc(OCC(=O)Nc2ccc3c(c2)nc(CCN2CCC(C)CC2)n3C)c1,-0.1,-14.4,4.3
O=C1CC(/C=C/c2ccccc2)Cc2nc(N3CCN(CCO)CC3)ncc21 (stereo unspecified),-11.7,-14.1,-9.6
Cc1ccc2c(C)nc(Nc3ncc4c(n3)CC(c3ccco3)CC4=O)nc2c1 (stereo unspecified),58.9*,38.2*,28.8
SMILES,USP17 block,USP30 block,USP28 inh
CCC1=C(c2ccc(C)cc2)S(=O)(=O)NC1=NCC(=O)NCc1cccc(C)c1,43.7*,14.9,19.8
COc1cccc(NC(=O)c2cc(-c3cccs3)on2)c1,38.7*,34.5*,32.4*
Cc1nn(-c2ccc(F)cc2)c(C)c1S(=O)(=O)N1CCC(C(=O)N2CCCC2)CC1,6.9,21.0,0.7
CCc1c(C)c2ccc(OCC(=O)c3ccc4ccccc4c3)c(C)c2oc1=O,-3.7,-7.2,-7.2
O=C(CCn1cnc2cc(S(=O)(=O)N3CCCC3)ccc21)N1CCCC1,6.5,11.0,2.7
COc1cccc(CNc2ncnc3c2CN(C2CCCNC2)C(=O)CN3C)c1 (stereo unspecified),-9.9,11.3,13.3
C[C@@H]1CC[C@H]2C(C)(C)[C@H](O)CC[C@]2(C)[C@@]12Cc1c(O)cc3c(c1O2)CNC3=O,-9.4,-8.5,-12.4

# Source: PubChem (Buhrlage Lab, Dana-Farber Cancer Institute and Novartis Institutes for BioMedical Research (Cambridge, Mass))
